High-throughput results as filed in PubChem BioAssay.
A selection: hits, their analogues and other compounds. The true share with any hit is near 8.3%.
BCR signal inh – blocks chronic active B-cell receptor signaling; ABC-DLBCL IkBa-CBG/CBR reporter, luminescence ratio, 4 h; Potency, µM (series often up to 46.1 µM), for inactives: top-dose activity change, negative = inhibition, usual class: inhibitors; 0.05% of 340,000 active; active = well fitted inhibition curve with a large enough effect in the signal ratio, with a control signal flat, not every such curve was filed as active; inconclusive = small, poorly fitted or top-dose-only effect, or effect the other way, or a change in a side signal; the % refers to the signal ratio;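 note: potency is the fitted concentration of half-maximal effect; plate controls were basal doxycycline-induced cells for no effect and cells given 10 µM MG132 for full effect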
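TMD8 ABC-DLBCL cells carrying doxycycline-inducible green luciferase fused to IkappaBalpha plus unfused red luciferase were exposed to compounds (up to 46 uM) for 4 hrs at 37C. Activity came from the overlap-corrected green/red luminescence ratio.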
VP16 counter – counter-screen for ROR gamma inhibitors: Gal4-VP16 reporter; Drosophila S2 Gal4-VP16 UAS-luciferase, luminescence, 20 h; Potency, µM (titrated, usually from 53.6 µM), for inactives: at the highest dose activity, negative = inhibition, usual class: inhibitors; 3.5% of 310,000 active;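 note: Gal4-VP16 expression switched on by copper sulfate through the metallothionein promoter; potency is the fitted concentration of half-maximal effect; % is set by controls: 0 for no effect and ±100 for the full control effect; nearly all actives have a fitted effect of over 50% in size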
SW480 rerep – inducers of DNA re-replication in SW480 colon cancer cells; SW480 DNA re-replication, Hoechst DNA content imaging, 48 h; Potency, µM (series often up to 46.1 µM), without a hit: at the top dose re-replication activation, actives largely listed as activators; 1.8% of 340,000 active; AID 624297; note: potency is the fitted concentration of half-maximal effect; % of control where 0% means no effect; nearly all actives have a fitted effect of over 55% in size
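Per well, 250 cells were exposed to pinned compound for 48 hr. Nuclear DNA was visualised with Hoechst (40 min, 37 C) and total object intensity recorded by fluorescence scanning.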
MCF10A rereplic – induces DNA re-replication in MCF 10a normal breast cells | AID 624296 | MCF 10A DNA re-replication, Hoechst nuclear intensity, 48 h | 2.9% of 350,000 active | Potency, µM (highest dose often 46.1 µM), without a hit: at the highest dose activity, positive = re-replication, usual class: activators; note: potency is the fitted concentration of half-maximal effect; % of control where 0% means no effect; nearly all actives have a fitted effect of over 50% in size
RORg inh – ROR gamma (mouse) transcription inhibition; 5.4% of 310,000 active; Drosophila S2 Gal4-RORgamma UAS-luciferase reporter, 20 h; AID 2551; Potency, µM (top dose mostly 53.6 µM), inactives show at the top dose activity change, negative = inhibition, most hits filed as inhibitors; note: potency is the fitted concentration of half-maximal effect; % is set by controls: 0 for no effect and ±100 for the full control effect; nearly all actives have a fitted effect of over 60% in size
Target sequence (P51450 whole entry, looked up, the tested form may be a part): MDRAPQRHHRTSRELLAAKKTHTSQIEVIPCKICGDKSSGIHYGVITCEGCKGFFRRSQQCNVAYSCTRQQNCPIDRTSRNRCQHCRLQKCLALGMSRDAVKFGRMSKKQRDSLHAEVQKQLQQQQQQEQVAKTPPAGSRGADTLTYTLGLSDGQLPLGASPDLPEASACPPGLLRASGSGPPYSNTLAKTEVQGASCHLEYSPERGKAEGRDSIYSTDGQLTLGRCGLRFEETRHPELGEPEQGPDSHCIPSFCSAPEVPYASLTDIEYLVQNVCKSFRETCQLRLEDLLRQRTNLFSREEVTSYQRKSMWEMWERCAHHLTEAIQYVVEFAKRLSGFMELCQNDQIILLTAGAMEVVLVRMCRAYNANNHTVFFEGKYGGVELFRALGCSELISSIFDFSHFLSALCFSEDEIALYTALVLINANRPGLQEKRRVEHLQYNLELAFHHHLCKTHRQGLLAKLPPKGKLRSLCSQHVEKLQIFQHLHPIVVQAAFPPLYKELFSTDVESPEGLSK
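Drosophila Schneider cells stably carrying a metallothionein-driven Gal4 DBD–ROR gamma fusion and a UAS-Photinus luciferase reporter were exposed to compound for 1 hr, then induced with copper sulfate (700 uM final) for 20 hr at ambient temperature before luminescence reading.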
Giardia killer – kills Giardia lamblia; Giardia lamblia trophozoite viability; activity change, % at 7.66 µM, hits read low; 0.15% of 340,000 active; AID 540267; in the data active = activity change below about -80%; inconclusive = between about -30% and that limit;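 note: parasites exposed to compound for two days anaerobically before the ATP read; % is set by controls: 0 for no effect and ±100 for the full control effect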
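Each well holds 100 Giardia trophozoites and compound. After two days (48 hrs) at 37 deg C in anaerobic conditions, ATP is quantified by luminescence.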
* hit, by the source's call; ? = inconclusive; . = not tested or not shown; ! = not confirmed by another sample; [ ] = remark or other dose. Unless noted, calls come from the whole dose curve; as a rule, active = well fitted curve in the direction sought with a large enough effect; inconclusive = small, poorly fitted or top-dose-only effect, or another doubt; inactive = no such curve, though single readings can be large; an effect the other way counts as inactive or inconclusive.

SMILES	BCR signal inh	VP16 counter	SW480 rerep	MCF10A rereplic	RORg inh	Giardia killer
CCCCC(=O)Nc1cccc(NC(=O)c2cccc([N+](=O)[O-])c2)c1	2%	3%	-2%	3%	15%	5
Cc1nn(Cc2cccc(C(=O)NC34CC5CC(CC(C5)C3)C4)c2)c(C)c1Br	?	3%	7%	9.2µM*	?	-2
O=C(CNC(=O)c1ccc2c(c1)OCCO2)N/N=C/c1ccc(O)cc1O	-23%	-4%	?	?	-11%	-5
CCC(=NCCc1c(C)[nH]c2ccc(C)cc12)C1=C(O)CC(c2ccccc2)CC1=O (stereo not drawn)	?	-10%	2.6µM*	?	16%	13
C/C(=N\NC(=O)Nc1ccccc1)c1ccccc1	?	4%	-4%	-2%	?	-4
CCOC(=O)c1cc(-c2ccccc2)nc2nc(N(CC)CC)sc12	7%	?	?	5.2µM*	23%	-1
Cc1ccc2nc(-c3ccc(NC(=O)CCS(=O)(=O)c4ccccc4)cc3)sc2c1	?	7.9µM*	?	24%	1.1µM*	-27
CCOC(=O)c1c(NC(=O)CN2C(=O)CN(C)C2=O)sc(C)c1C	-3%	3%	-13%	9%	11%	-5
CN(C)c1ccc(-c2nc(Nc3ccncc3)c3ccccc3n2)cc1	.	16µM*	.	.	?	.
CCN1C(=O)c2cccc3c(S(=O)(=O)Nc4nc(C)cs4)ccc1c23	?	-8%	-1%	15µM*	?	2
O=C(NNC(=S)NC(=O)c1ccccc1)c1ccc(O)cc1	?	?	-3%	1%	?	-8
COc1ccc(OCC(=O)N/N=C(\C)c2cc3ccccc3o2)cc1	-1%	-1%	-4%	13%	-9%	-6
COC(=O)c1ccc(Cn2c(O)c(N=NC(N)=S)c3ccccc32)o1	?	13µM*	23µM*	1%	1.1µM*	23
CCc1nc(CNC(=O)C2CCC(=O)N(CCc3cccc(F)c3)C2)no1 (stereo not drawn)	5%	-3%	15%	3%	1%	3
Cc1ccc2cccc(NC(=S)NC(=O)c3ccccc3)c2n1	?	7.9µM*	16µM*	?	1.8µM*	13
Cc1cccc(-n2c(C)n[nH]c2=S)c1	0%	-10%	2%	-11%	11µM*	-3
O=C(CSc1cccc2cccnc12)Nc1ccccc1F	?	?	?	3%	?	5
CCc1ccc(N2CC(C(=O)N/N=C/c3cc([N+](=O)[O-])ccc3O)CC2=O)cc1 (stereo not drawn)	4%	10µM*	1%	4%	4.5µM*	19
O=C(Nc1ccc(Br)cc1F)c1cc(S(=O)(=O)NCc2ccc(F)cc2)ccc1F	9%	.	.	.	.	.
CCc1ccc(-n2cc(-c3ccc([N+](=O)[O-])cc3)[nH]c2=S)cc1	7%	?	-4%	4%	11µM*	3
COC(C(=O)N/N=C(\C)CC(=O)Nc1ccc(N(C)C)cc1)c1ccccc1 (stereo not drawn)	2%	-30%	2%	-10%	13µM*	-9
O=C(O)CC/C(=C\c1cc([N+](=O)[O-])ccc1Cl)c1nc2ccccc2s1	1%	2%	-2%	19%	3%	-6
Nc1nc(CN2CCN(c3ccccc3F)CC2)nc(Nc2ccccc2)n1	-4%	7%	-3%	5%	?	4
Cc1ccc(S(=O)(=O)c2nnn3c2nc(N2CCCCC2)c2ccccc23)cc1	3%	-12%	-3%	6%	43%	10
Cc1onc(-c2ccccc2Cl)c1C(=O)OCc1cnc(Cl)s1	0%	-2%	4%	23µM*	24%	16
SMILES	BCR signal inh	VP16 counter	SW480 rerep	MCF10A rereplic	RORg inh	Giardia killer
COc1ccc(C(=O)Nc2nc3ccccc3[nH]2)cc1	?	6.3µM*	?	0%	2.8µM*	?
COc1ccc2[nH]c3c(c2c1)CCN1C(=O)C(CC(=O)NCCc2ccccn2)C[C@H](C(=O)N2CCCCC2)[C@@]31CCc1ccccc1 (stereo partly drawn)	6%	.	?	23%	.	6
Cc1ccccc1-c1nc(CS(=O)(=O)CC(=O)NCCCN2CC(C)CC(C)C2)c(C)o1 (stereo not drawn)	1%	?	?	2%	-25%	-9
Cc1ccc(C(=O)CSc2nnc(-c3ccc4[nH]c(C)c(C)c4c3)o2)cc1C	?	-3%	1%	-1%	9%	3
O=C(O)c1cccc(N2C(=O)c3cccc4cccc(c34)C2=O)c1	1%	11%	-1%	?	-24%	18
COc1ccc(OC)c(NC(=S)N(CCc2c(C)[nH]c3ccc(C)cc23)Cc2cccs2)c1	3%	17%	1%	12%	10µM*	-11
Cc1ccc(NC(=O)C2CCCN(S(=O)(=O)c3cccc4nonc34)C2)cc1 (stereo not drawn)	-6%	1%	0%	-7%	-8%	-10
Cc1ccc(C)c(S(=O)(=O)N2CCN(c3nc(-c4cccnc4)nc4ccccc34)CC2)c1	6%	.	-2%	0.65µM*	.	-18
CC1(C)C2CCC1(C)C(NC(=O)/C=C/c1ccccc1)C2 (stereo not drawn)	?	18µM*	?	19%	?	23
COc1cc(C[C@@H]2C(=O)OC[C@H]2Cc2ccc(OC)c(OC)c2)ccc1O	-8%	.	2%	5%	.	2
COc1ccc(-n2cc(-c3ccccc3)[nH]c2=S)c(OC)c1	-2%	7.9µM*	18µM*	16µM*	2.5µM*	27
O=C1C2C3C=CC(CO)(O3)C2C(=O)N1c1ccc(-c2ccccc2)cc1 (stereo not drawn)	?	10µM*	.	.	6.3µM*	.
Cc1ccc(S(=O)(=O)CCc2nc3ccccc3n2CCC#N)cc1	1%	-7%	?	18µM*	-14%	-4
CCOCCCNC(=S)N(CCCN(C)C)Cc1cc2cc3c(cc2[nH]c1=O)OCCO3	-9%	-6%	-13%	?	-7%	-10
CC(C)(C)c1ccc(-n2ncc3c2CCCC3NC(=O)CN2CCCC2=O)cc1 (stereo not drawn)	-3%	7.1µM*	-2%	8%	?	21
CC(C(=O)NCC1CCCO1)c1ccc([N+](=O)[O-])cc1 (stereo not drawn)	2%	2%	1%	1%	7%	-10
CCCC/C=C/[C@H](c1ccccc1)[C@H](CO)Cc1ccc2ccccc2c1	.	2%	.	.	1%	-14
